# Screening data (PubChem)
# GSTO1 counter = GSTO1 inhibition, counter-screen for RBBP9 inhibitors | P78417 | recombinant GSTO1, activity-based probe fluorescence polarization | inhibition, % at 5.96 µM | 1.1% of 300,000 active | AID 1974;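 active = inhibition above the campaign mean inhibition plus 3 SD, cut at about 35% in these data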;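 also: 0% = GSTO1-1 with DMSO and 100% = wells lacking GSTO1-1 enzyme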
# LYPLA2 counter = blocks human lysophospholipase 2, a PME1 counter-screen; 0.38% of 320,000 active; recombinant LYPLA2, FP-Rh probe fluorescence polarization; inhibition, % at 5.9 µM;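 active = inhibition above the screen-wide mean plus 3 SD, limit set per campaign, cut at about 26% in these data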;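 also: 0% = LYPLA2 with DMSO and 100% = wells lacking LYPLA2 enzyme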
# PME-1 primary = PME-1 (human) inhibition | Q9Y570 | recombinant PME-1, FP-Rh probe fluorescence polarization | inhibition, % at 5.9 µM | 0.53% of 320,000 active | AID 2130;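 active = inhibition above the campaign mean of all compounds plus 3 SD, cut at about 26% in these data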;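 also: competitive labeling of PME-1 active site by serine hydrolase directed probe; 0% = PME-1 with DMSO and 100% = wells lacking PME-1 enzyme; inhibitors block probe labeling so polarization falls and inhibition rises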
# LYPLA1 inh = blocks human lysophospholipase 1, a PME1 counter-screen; O75608; recombinant LYPLA1, FP-Rh probe fluorescence polarization; inhibition, % at 5.9 µM; 0.16% of 320,000 active; AID 2174;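 active = inhibition above the mean of all tested compounds plus 3 SD, set per campaign, cut at about 14% in these data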;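 also: inhibitors block serine hydrolase probe labeling of LYPLA1 so polarization falls; 0% = enzyme with DMSO and 100% = wells lacking LYPLA1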
# Fam108B counter = blocks mouse Fam108B hydrolase in RBBP9 counter-screen. 0.33% of 300,000 active. AID 1947. inhibition, % at 9.51 µM. recombinant Fam108B, FP-Rh probe fluorescence polarization;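 active = inhibition above the screen mean inhibition plus 3 SD, computed separately per campaign, cut at about 18% in these data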;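 also: inhibitors lower polarization as less probe binds the enzyme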
# PAD4 FP inh = inhibitors of human PAD4 | Q9UM07 | recombinant PAD4, RCA probe fluorescence polarization | inhibition, % at 6.36 µM | 0.41% of 330,000 active;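 active = percent inhibition above a cutoff equal to the mean of all tested compounds plus 3 SD, cut at about 15% in these data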;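 also: 0% = PAD4 with RCA probe and DMSO and 100% = probe without PAD4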
# Target sequence (Q9UM07 whole entry, looked up): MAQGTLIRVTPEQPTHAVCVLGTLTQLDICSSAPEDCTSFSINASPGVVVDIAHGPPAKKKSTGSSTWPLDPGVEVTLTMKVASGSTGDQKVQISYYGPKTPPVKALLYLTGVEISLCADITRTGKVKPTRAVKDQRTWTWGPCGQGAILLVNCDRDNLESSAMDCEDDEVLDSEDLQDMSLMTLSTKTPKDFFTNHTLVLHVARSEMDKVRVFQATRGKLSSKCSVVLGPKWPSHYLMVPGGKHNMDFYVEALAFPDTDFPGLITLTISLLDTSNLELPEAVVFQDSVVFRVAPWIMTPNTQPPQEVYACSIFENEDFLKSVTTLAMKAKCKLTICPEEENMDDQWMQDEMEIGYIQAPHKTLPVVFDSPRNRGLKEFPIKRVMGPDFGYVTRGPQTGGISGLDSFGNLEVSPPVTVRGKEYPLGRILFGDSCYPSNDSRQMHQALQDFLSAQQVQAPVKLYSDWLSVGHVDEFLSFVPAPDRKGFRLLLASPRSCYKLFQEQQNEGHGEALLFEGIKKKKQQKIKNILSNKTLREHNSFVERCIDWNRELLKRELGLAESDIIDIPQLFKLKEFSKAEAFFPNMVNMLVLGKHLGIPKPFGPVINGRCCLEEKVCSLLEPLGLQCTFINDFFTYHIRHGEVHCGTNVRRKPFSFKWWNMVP
# Fam108b confirm = confirmation of mouse Fam108b serine hydrolase inhibitors; shares compounds with Fam108B counter; recombinant Fam108b, FP-Rh probe fluorescence polarization; inhibition, % at 9.51 µM; 44% of 930 active;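 active = inhibition above a limit from the primary screen, the mean over all compounds plus 3 SD, cut at about 19% in these data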;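 also: 0% = median of active Fam108b wells and 100% = catalytically dead S170A mutant; inhibitors free the probe so polarization falls as inhibition rises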
# Fam108b ABPP HTS = inhibits mouse Fam108b in gel-based ABPP; shares compounds with Fam108B counter; recombinant Fam108b, fluorophosphonate probe; inhibition, % at 20 µM; 44% of 260 active; AID 588649; in the data active = inhibition above about 40%
# GSTO1 confirm = GSTO1 (human) inhibition, confirmation; recombinant GSTO1, probe fluorescence polarization; inhibition, % at 5.96 µM; AID 2176; shares compounds with GSTO1 counter; 54% of 2,400 active;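 active = inhibition above the primary screen's cutoff, its mean inhibition plus 3 SD, cut at about 35% in these data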;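 also: loss of polarization as inhibitors block binding of rhodamine sulfonate ester activity probe; 0% = GSTO1 with DMSO and 100% = wells lacking GSTO1 enzyme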
# An asterisk follows results filed as active; . = no result given; + = active, no number. An excerpt weighted towards active compounds, which were near 1.8% of everything screened.
SMILES,GSTO1 counter,LYPLA2 counter,PME-1 primary,LYPLA1 inh,Fam108B counter,PAD4 FP inh,Fam108b confirm,GSTO1 confirm,others
CCN=c1scc(C)n1/N=C/c1cc(Br)c(O)c(Br)c1,46*,14,6,10,21*,-2,9,21,
O=[N+]([O-])c1ccccc1OCC(O)CNC1CCCC1 (centres undefined),-7,-2,-3,2,0,-2,.,.,
COC(=O)CCC(=O)OC1(C)C(=O)C2=COC(c3ccc(OC)cc3)=CC2=C(Br)C1=O (centres undefined),20,0,0,-2,2,-2,.,.,
CC(C)(C)N1C(=O)Cc2c1nc(N)c1c(N)nc(N3CCCCC3CO)c(C#N)c21 (centres undefined),91*,9,18,1,40*,10,90*,88*,
O=C(COC(=O)c1cc(S(=O)(=O)N2CCOCC2)c(Cl)cc1Cl)NC1CC1,.,8,0,5,.,-4,.,.,
COc1ccccc1Oc1c(C)oc2c(CN3CCN(CCO)CC3)c(O)ccc2c1=O,67*,46*,41*,55*,47*,90*,-7,8,
CCOC(=O)c1ccc(NC2=CC(=O)C(=O)c3ccccc32)cc1,77*,10,10,-1,19*,-11,30*,87*,Fam108b ABPP HTS=25
O=C(Cc1ccccc1)N/N=C/c1cc(Br)cc(Br)c1O,-6,2,4,0,5,-2,.,.,
O=C(O)c1cc2cccc(S(=O)(=O)N3CCCCC3)c2cc1O,2,-2,-1,-3,-1,-4,.,.,
C/C(=N\NC(=O)c1cc(O)cc(O)c1)c1ccc(NC(=O)Cc2ccccc2)cc1,38*,4,2,-8,27*,-1,10,47*,
Nn1c(SCc2ccc(F)cc2)nnc1-c1ccncc1,3,7,1,3,-1,-1,.,.,
CN1CCN(c2nc3ccccc3nc2C(C#N)S(=O)(=O)c2ccccc2)CC1 (centres undefined),-3,4,1,0,1,-5,.,.,
COCCN(C(=O)c1snc(C(N)=O)c1N)C(C(=O)NC1CCCCC1)c1ccc(N(C)C)cc1 (centres undefined),-4,2,0,2,0,-3,.,.,
CC(=O)c1cccc(S(=O)(=O)N2CCn3cccc3C2C)c1 (centres undefined),.,6,1,2,.,-3,.,.,
CCc1cc(C(=O)N=Nc2c(O)[nH]c3c(Br)cc(Br)cc23)c2ccccc2n1,75*,1,12,-2,3,-12,.,20,
O=C(Nc1ccc(N2CCN(C(=O)c3ccco3)CC2)c(Cl)c1)c1cccnc1,1,11,-3,3,2,1,.,.,
Nc1c(C(=O)OCC(=O)Nc2cccc([N+](=O)[O-])c2)[nH]c(=O)[nH]c1=O,.,.,.,.,.,-11,.,.,
CC1CN(Cc2csc(-c3ccc(Cl)cc3)n2)CC(C)O1 (centres undefined),2,7,-1,5,0,3,.,.,
COc1cc(OC)c(NC2=CC(=O)C(=O)c3ccccc32)cc1Cl,79*,10,10,3,17,11,.,77*,
O=C(c1cc2cc(F)ccc2[nH]1)N1CCN(C(=O)c2ccco2)CC1,1,4,-3,-1,2,-4,.,.,
CC1=CC(=O)c2c(O)ccc(O)c2C1=O,69*,25,26,-4,71*,23*,43*,.,Fam108b ABPP HTS=65*
O=C(O)c1ccc2c(c1)[C@@H]1C=CC[C@@H]1[C@H](c1ccccn1)N2,51*,10,-34,-7,39*,0,+,9,Fam108b ABPP HTS=0
CC(C)(C)N/N=C/c1cc(Cl)cc([N+](=O)[O-])c1O,15,5,1,-1,5,0,.,.,
CC1=NN(c2cccc(C(=O)O)c2)C(=O)/C1=C\C=C\c1ccco1,55*,-4,-7,1,24*,6,29*,28,
O=C(O)C1Nc2c(O)cccc2C2C=CCC12 (centres undefined),61*,-6,14,-17,66*,-3,57*,52*,
SMILES,GSTO1 counter,LYPLA2 counter,PME-1 primary,LYPLA1 inh,Fam108B counter,PAD4 FP inh,Fam108b confirm,GSTO1 confirm,others
Brc1cccc(C2Nc3cccc4cccc(c34)N2)c1,40*,6,17,-1,22*,0,0,8,
Cc1ccc(C(=O)N2CC(C)OC(C)C2)cc1S(=O)(=O)N1CCCCC1 (centres undefined),.,-1,0,-1,.,-2,.,.,
CCC(=O)N(C1=C(NC)C(=O)c2ccccc2C1=O)C(C)C,50*,-1,1,-1,1,-5,.,13,
O=c1[nH]c(C2CCN(S(=O)(=O)c3ccccc3C(F)(F)F)CC2)nc2c1nnn2Cc1cccc(F)c1,47*,-19,19,-8,-3,-1,.,50*,
COC(=O)c1ccc(N=CC2=C(O)CC(c3ccccc3)CC2=O)cc1 (centres undefined),7,1,1,-1,4,1,.,.,
Brc1ccc(C2Nc3cccc4cccc(c34)N2)o1,54*,-10,19,-12,26*,5,8,8,
Cc1ccc2nc(/C(C#N)=C/c3ccc(O)c(O)c3)[nH]c2c1,46*,-16,29*,-19,31*,-19,17,51*,
CC(C)(O)CC[C@@H](O)[C@](C)(O)[C@H]1CC[C@@]2(O)C3=CC(=O)[C@@H]4C[C@@H](O)[C@@H](O)C[C@]4(C)[C@H]3CC[C@]12C,39*,-1,-6,0,-4,-1,.,7,
O=C(CCl)Nc1nc(-c2ccco2)c(-c2ccco2)s1,88*,-1,-7,-4,19*,3,7,88*,
COc1cccc(C2/C(=C(/O)c3ccc4c(c3)OCO4)C(=O)C(=O)N2CCN2CCOCC2)c1 (centres undefined),3,1,-4,1,3,-2,.,.,
CCOc1ccc(C2Nc3cccc4cccc(c34)N2)cc1OC,45*,-16,5,-9,25*,-3,10,5,
CC1=NN(c2ccccc2)C(=O)C1N=Nc1ccc(C)cc1 (centres undefined),2,1,-2,1,-2,0,.,.,
CCOC(=O)COc1ccc(/C=C2/C(=O)NN(c3ccc(F)cc3)C2=O)cc1OC,6,0,1,1,12,0,.,.,
